# Values without a mark were called inactive.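 How the source made its calls: active = AUC reduced over 20% with Padj below 0.05 in at least 2 of 3 replicates; inactive = otherwise.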
# Columns and labels:
# Assay in all cases: growth AUC relative to DMSO control (median of replicates) (fraction); higher = more growth (less inhibition), active = hit call of the paper
# Details in all cases: 20 µM; 24 h
# Akkermansia muciniphila = tested on: Akkermansia muciniphila
# Outline: (§1)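 Gut bacteria were grown singly in mGAM at 37 °C without oxygen, from OD600 0.05, alongside 20 µM compound in 1% DMSO, and OD600 was read each hour for 24 h. Area under the growth curve was normalised to the median of solvent-only wells per plate, or to row and column medians on the industrial chemical plate. The minimum OD was set to 0 beforehand, and the reported value is the median of three biological replicates grown on separate days.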
# Bacteroides caccae = tested on: Bacteroides caccae
# Outline: as §1
# Bacteroides clarus = tested on: Bacteroides clarus
# Outline: as §1
# Bacteroides dorei = tested on: Bacteroides dorei
# Outline: as §1
# Bacteroides stercoris = tested on: Bacteroides stercoris
# Outline: as §1
# [1] = tested on: Bacteroides thetaiotaomicron
# Outline: as §1
# Bacteroides uniformis = tested on: Bacteroides uniformis
# Outline: as §1
# [2] = tested on: Bifidobacterium longum subsp. longum
# Outline: as §1
# Clostridium difficile = tested on: Clostridium difficile
# Outline: as §1
# Collinsella aerofaciens = tested on: Collinsella aerofaciens
# Outline: as §1
# Coprococcus comes = tested on: Coprococcus comes
# Outline: as §1
# Escherichia coli ED1a = tested on: Escherichia coli ED1a
# Outline: as §1
# Escherichia coli IAI1 = tested on: Escherichia coli IAI1
# Outline: as §1
# Eubacterium rectale = tested on: Eubacterium rectale
# Outline: as §1
# [3] = tested on: Fusobacterium nucleatum subsp. animalis
# Outline: as §1
# Lactobacillus gasseri = tested on: Lactobacillus gasseri
# Outline: as §1
# Lactobacillus paracasei = tested on: Lactobacillus paracasei
# Outline: as §1
# Odoribacter splanchnicus = tested on: Odoribacter splanchnicus
# Outline: as §1
# [4] = tested on: Parabacteroides distasonis
# Outline: as §1
# Parabacteroides merdae = tested on: Parabacteroides merdae
# Outline: as §1
SMILES,growth AUC (Akkermansia muciniphila),growth AUC (Bacteroides caccae),growth AUC (Bacteroides clarus),growth AUC (Bacteroides dorei),growth AUC (Bacteroides stercoris),growth AUC [1],growth AUC (Bacteroides uniformis),growth AUC [2],growth AUC (Clostridium difficile),growth AUC (Collinsella aerofaciens),growth AUC (Coprococcus comes),growth AUC (Escherichia coli ED1a),growth AUC (Escherichia coli IAI1),growth AUC (Eubacterium rectale),growth AUC [3],growth AUC (Lactobacillus gasseri),growth AUC (Lactobacillus paracasei),growth AUC (Odoribacter splanchnicus),growth AUC [4],growth AUC (Parabacteroides merdae)
CCSC(=O)N(CC)CC,1.01,0.998,0.991,1.01,1.1,1.03,1.01,0.929,0.982,0.982,1.04,1,0.994,1,1.02,0.988,0.983,0.915,1.01,0.981
COc1c(I)cc(C#N)cc1I,0.86,0.837,0.932,1.02,1.13,0.932,0.882,1.02,0.943,0.883,0.973,1,0.975,1,0.981,0.895,0.911,1.03,0.966,0.944
O=C(O)c1cccc2nnsc12,0.935,0.996,0.998,0.964,0.963,1.01,1.01,1.03,0.99,0.977,0.996,0.989,0.991,1.01,0.982,0.936,0.909,1.03,0.999,0.998
CCC/C(=N\OCC)C1=C(O)CC(C2CCCSC2)CC1=O (stereo not given),1.22,0.946,1.01,0.936,0.999,1.04,0.974,1.04,1.01,0.993,1.03,0.988,1.01,1.14,1.03,0.907,0.986,1.01,0.81,1.04
CC(=O)Oc1c(Cl)c(Cl)c(Cl)c(Cl)c1Cl,0.861,0.559 (active),0.585 (active),0.66 (active),0.448 (active),0.565 (active),0.52 (active),0.942,0.784 (active),0.937,0.953,0.936,0.808,0.942,0.782,0.871,1.05,0.548 (active),0.542 (active),0.558 (active)
CCOC(=O)c1cnn(C)c1S(=O)(=O)NC(=O)Nc1nc(OC)cc(OC)n1,1.08,0.999,1.02,1,1.15,0.966,1.03,1.06,0.982,1,0.991,1.02,1.01,1.08,1.09,1.1,1.02,0.759,1.03,1.02
CS(=O)(=O)c1ccc(C(=O)C2C(=O)C(O)CC(O)C2=O)c(Cl)c1COCC(F)(F)F (stereo not given),0.99,0.986,0.96,0.972,0.982,0.965,0.975,0.978,0.99,1,1,0.988,0.972,0.798,1.02,1.02,0.987,0.98,1.03,0.998
O=c1cc(Cl)[nH]nc1-c1ccccc1,0.833,1.01,0.967,1.05,0.777,1.02,1.01,0.954,1.07,0.983,0.973,0.956,0.954,0.939,0.995,0.992,0.748,1.02,1.02,0.982
COC(=O)C(C)Oc1ccc(Cl)cc1C (stereo not given),0.866,0.999,0.996,1,1.15,1,1,1,0.974,1.04,1.04,0.991,1,0.997,1.03,1.06,1.01,1.02,1.02,1.05
CCNc1nc(Cl)nc(N(CC)CC)n1,1.06,0.995,1.01,0.986,1.01,0.977,0.951,1.02,1.02,1.03,1.02,1.02,0.971,1.04,1.11,0.925,0.997,1.04,1.07,1
COc1cccc(N(C)C(=S)Oc2cccc(C(C)(C)C)c2)n1,0.871,0.93,0.921,1.06,0.839,1.01,1.01,0.895,1.09,0.97,0.954,0.997,0.982,0.896,0.971,1.06,0.707,1.11,0.951,0.933
CON(C(=O)c1cc(C)oc1C)C1CCCCC1,0.96,1,1,1,1.04,0.972,0.997,1.03,0.972,1.03,0.992,1.01,0.968,1,1.03,1.05,0.991,1.02,1.05,0.982
C=C1C[C@]23C[C@@]1(O)CC[C@H]2[C@@]12C=C[C@H](O)[C@@](C)(C(=O)O1)[C@H]2[C@@H]3C(=O)O,1.24,0.966,0.999,0.921,1.01,1.02,0.947,0.915,0.931,0.95,0.975,0.982,1.01,1.14,0.967,0.921,0.94,0.779,0.778,0.995
CC(C)N(C)S(=O)(=O)NC(=O)c1cc(-n2c(=O)cc(C(F)(F)F)[nH]c2=O)c(F)cc1Cl,0.971,0.993,0.983,0.967,1.1,1,1.03,0.962,0.982,0.953,0.971,0.995,1,0.959,1.08,1.03,0.893,1.03,0.961,1.02
COc1nc(NC(=O)NS(=O)(=O)c2ccccc2C(F)(F)F)nc(C(F)(F)F)n1,1.06,1.03,0.979,0.971,1,0.974,1,1.01,0.987,1.01,1.01,0.99,1,0.979,0.988,0.899,0.986,1.06,0.996,0.964
COC(=O)c1ccccc1S(=O)(=O)NC(=O)n1nc(OCC(C)O)n(C)c1=O (stereo not given),0.933,1,0.962,0.992,0.982,0.994,1.03,0.956,0.951,1.02,0.991,0.99,0.991,1.08,1.02,1.01,1.03,0.943,1.03,0.996

# From the supplement of paper PMC12669032
